Compounds without any hit were thinned out: in the full panel of roughly 83,000, 20% have a hit.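 Single-concentration screen, 48 h exposure, 96-well plates. Endpoint: percent growth. Below 10 = active.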 Activity calls are given as the source filed them.

In the assay the test system is SF-295 CNS. The experiment in a line: NCI-60 one-dose screen, 48 h (100 = growth as untreated, 0 = no growth, -100 = all killed). Conditions: 10 µM unless noted.
In the case of `C=CC1=C[C@@H]2[C@@H]3O[C@]4(CC[C@H](O4)[C@@H](C)C[C@@H](O)C3=O)C[C@H](O)C3=NCC[C@@]32CC1`, the growth was -35.9% (active).
The same measure for `Cc1cc(-c2nc3cc(F)ccc3[se]2)cc(F)c1N`: 99.7% (inactive).
Then `CN1CC(=O)N(O)C1(C)c1cccnc1` (configuration not stated), with 96.4% (inactive).
The same measure for `O=C(Nc1ccncc1F)c1cn(CC2CC2)c2ccccc12`: 100% (inactive); for `COc1cccc2c1c(C(=O)C(=O)Nc1cc(C)no1)cn2Cc1ccc(F)cc1`: 73.6% (inactive); for `CC(C)OC(=O)[C@H](C)NP(=O)(Oc1ccccc1)C1CCCN(O)C1=O` (some centres not stated): 95.6% (inactive).
As for `CC[C@@H]1[C@@H](C)O[C@@](O)([C@@H](C)[C@H](O)[C@H](C)[C@H]2OC(=O)/C=C/C=C/[C@H](C)[C@@H]([C@@H](C)[C@@H](O)[C@H](C)[C@@]3(O)C[C@@H](O[C@H]4C[C@@H](O)[C@H](O)C(C)O4)[C@H](CC)[C@@H](C)O3)OC(=O)/C=C/C=C/[C@@H]2C)C[C@H]1O[C@@H]1C[C@@H](O)[C@H](O)C(C)O1` (some centres not stated), the growth is -86.5% (active).
Then `CCOc1ccc(/C=C/[N+](=O)[O-])cc1`, with 82.5% (inactive); and `O=C1C2C(C(=O)[N]1[Hg][c]1ccccc1)C1(Cl)C(Cl)=C(Cl)C2(Cl)C1(Cl)Cl` (configuration not stated), with 67.8% (inactive); and `COC(=O)[C@@H](C)C[C@H](Cc1ccc2ccccc2c1)NC(=O)c1csc([C@@H](C[C@H](C(C)C)N(C)C(=O)[C@@H](NC(=O)[C@H]2CCCCN2C)C(C)C)OC(C)=O)n1`, with 56.7% (inactive).
Then `Cc1cc(N(CCCl)CCCl)ccc1C=Nc1ccccc1-c1ccccc1`, with 27.2% (inactive); and `CCn1cnc2c(Nc3cccc(Cl)c3)nc(N[C@@H]3CCCC[C@@H]3N)nc21`, with 9.85% (active); and `CC12CCC3C(CCC4=CC(=O)CCC43CF)C1CCC2=O` (configuration not stated), with 106% (inactive).
The same measure for `C=CC12CCN(CC1)C(C(O)c1ccnc3ccc(OC)cc13)C2` (configuration not stated): 72.3% (inactive).
With `COc1cc([C@@H]2c3cc4c(cc3[C@H](OC(C)=O)[C@H]3COC(=O)[C@H]23)OCO4)cc(OC)c1OC`, the growth was 10.6% (inactive).
The same measure for `CC(=O)[O][Hg][O]C(C)=O`: 90.3% (inactive).
Then `O=C(CCCCCCC(=O)Nc1ccc(N(CCCl)CCCl)cc1)NO`, with 32.7% (inactive).
Then `CC[C@H](C)[C@H](NC(=O)[C@H]1CCCCN1C)C(=O)N(C)[C@H](C[C@@H](OC(C)=O)c1nc(C(=O)NC23CC(C(=O)OC)(C2)C3)cs1)C(C)C`, with 2.38% (active); and `COc1ccc(/C(C)=C(\c2ccc(OCCN3CCOCC3)cc2)c2ccc(OC(=O)Cc3ccccc3)cc2)cc1`, with 108% (inactive).
Turning to `NC(=O)C(Br)c1ccccc1` (configuration not stated), the growth was 97% (inactive).
Consider `O=C([O][Hg][CH2]C1OCCOC1[CH2][Hg][O]C(=O)c1ccccc1)c1ccccc1` (configuration not stated), for which the growth was 112% (inactive).
Then `CN(C)CCCOc1ccc2c(c1)c(C(=O)C(=O)NCCO)cn2Cc1ccccc1`, with 103% (inactive).
Then `C1CCC([PH+](C2CCCCC2)C2CCCCC2[PH+](C2CCCCC2)C2CCCCC2)CC1.O=C(C1[CH-]CCCC1)C1CCCC[N-]1.[Au]` (configuration not stated), with -46.8% (active); and `C[Se]C(=O)c1ccccc1OC(C)=O`, with 48.6% (inactive).
The same measure for `CC(C)COC(C[N+](=O)[O-])C(Cl)(Cl)Cl` (configuration not stated): 113% (inactive); for `Oc1c(O)c(Cl)c(Cl)c(Cl)c1Cl`: 9.55% (active).
For `NC(N)=N/N=C\c1c[nH]c2ccc(Br)cc12`, the growth was 79.9% (inactive).
Then `Brc1ccc2c(c1)c(-c1nc(-c3c[nH]c4ncccc34)cs1)cn2CCN1CCCCC1`, with 91.5% (inactive); and `COc1ccc2c(c1)c(C1(O)CC(CSC#N)OC1=O)cn2C(=O)c1ccc(Cl)cc1` (configuration not stated), with 90.2% (inactive).
The same measure for `COC(=O)[C@@H](C)C[C@H](Cc1ccccc1)NC(=O)c1nc([C@@H](C[C@H](C(C)C)N(C)C(=O)[C@@H](NC(=O)[C@H]2CCCCN2C)C(C)C)OC(C)=O)sc1C`: 15.4% (inactive).
As to `COc1ccc(-n2c(C)nc3cc(OC)c(OC)cc3c2=O)cc1OC`, the growth is 100% (inactive).
Take `CC[S][Hg][Cl]`: the growth was 112% (inactive).
Consider `COc1ccc(C2=CC(c3ccc(OC)c(OC)c3)c3c(c4ccccc4oc3=O)O2)cc1OC` (configuration not stated), for which the growth was -54.4% (active).
On to `COc1ccc(/C=C\c2cc(OC)c(OC)c(OC)c2)cc1OCC(=O)Nc1nc2ccc(OC(F)(F)F)cc2s1`, for which the growth is 40.8% (inactive).
The same measure for `CCCCCCCCCCCCCCCCCC1OC[C@H](COC(=O)O[C@@H](C(=O)O[C@H]2C[C@@]3(O)[C@@H](OC(=O)c4ccccc4)[C@@H]4[C@]5(OC(C)=O)CO[C@@H]5C[C@H](O)[C@@]4(C)C(=O)[C@H](OC(C)=O)C(=C2C)C3(C)C)[C@@H](NC(=O)c2ccccc2)c2ccccc2)O1` (some centres not stated): 53% (inactive); for `O=C(Nc1ccc(O)cc1)C(Cl)(Cl)Cl`: 99.8% (inactive); for `CCOC(=O)[C@@H](C)C[C@H](Cc1ccccc1)NC(=O)c1nc([C@@H](C[C@H](C(C)C)N(C)C(=O)[C@@H](NC(=O)[C@H]2CCCCN2C)C(C)C)OC(C)=O)sc1CCOCc1ccccc1`: -33.6% (active).

(Values after PubChem BioAssay (NCI).)
